# Laboratory results as given in PubChem BioAssay (Tox21).
# Values without a mark were called inactive. Results filed as inconclusive are left out. Where a call stands in place of a potency, no number is given. Activity calls are given as the source filed them. The call rests on the fitted dose curve; in most records, active means well fitted curve in the direction sought with a large enough effect in the repeat runs; inconclusive means weak or mixed curves; inactive means no such curve, though single readings can be large; an effect the other way counts as inactive or inconclusive. Positions of bridges follow the written chain, without caps; N, C: chain ends. Non-standard residues stand in square brackets, D forms with d. Residues, ends and D or L forms follow the SMILES beside them. hArg = N=C(N)NCCCC[C@H](N)C(=O)O; Mpa = O=C(O)CCS
# Tests used:
# [1] = qHTS RealTime-Glo MT Cell Viability Assay in HepG2 cells - 24 hour (AID 1224867); details: RealTime-Glo luminescence; series mostly up to 76.8 µM; further: nearly all actives have a fitted effect of over 50% in size
# Outline: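 HepG2 suspension premixed with RealTime-Glo reagents is plated at 600 cells per well and left 5 h at 37 C/5% CO2. Compounds in DMSO then go in, and bioluminescence reflecting viable cell number is recorded over 40 h.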
# [2] = qHTS RealTime-Glo MT Cell Viability Assay in HEK293 cells - 32 hour (AID 1224868); details: RealTime-Glo luminescence; series mostly up to 76.8 µM; further: top concentration of the series differs between compounds; nearly all actives have a fitted effect of over 50% in size
# Outline: (§1)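 Reads taken at 0, 8, 16, 24, 32 and 40 h from the same wells. HEK293 cells (600/well) carried RealTime-Glo reagents from seeding, with compound added after a 5 h settle at 37 C.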
# [3] = A CellTox Green Cytotoxicity Assay to monitor cytotoxicity in HEK293 cells - 0 hour (AID 1224869); details: CellTox Green fluorescence; series mostly up to 76.8 µM; further: nearly all actives have a fitted effect of over 50% in size
# Outline: (§2)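 Cells (HEK293, 600/well) and dye reagent are dispensed together. After 5 h at 37 C, 23 nL compound is pinned in. Plates stay at 37 C for 40 h with fluorescence read at 0h, 8h, 16h, 24h, 32h and 40h.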
# [4] = qHTS RealTime-Glo MT Cell Viability Assay in HepG2 cells - 40 hour (AID 1224870); details: RealTime-Glo luminescence; series mostly up to 76.8 µM; further: nearly all actives have a fitted effect of over 50% in size
# Outline: (§3)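 HepG2 cells mixed with RealTime-Glo MT reagents (NanoLuc plus cell-permeant prosubstrate) were seeded at 600 cells/well, incubated 5 h at 37 C/5% CO2, then pinned with compounds in DMSO; nonlytic luminescence tracked viability during 40 h treatment.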
# [5] = A CellTox Green Cytotoxicity Assay to monitor cytotoxicity in HEK293 cells - 40 hour (AID 1224871); details: CellTox Green fluorescence; series mostly up to 76.8 µM; further: nearly all actives have a fitted effect of over 45% in size; further: potency means the concentration at half of the fitted maximal effect
# Outline: as §2
# [6] = qHTS RealTime-Glo MT Cell Viability Assay in HEK293 cells - 16 hour (AID 1224872); details: RealTime-Glo luminescence; series mostly up to 76.8 µM
# Outline: as §1
# [7] = qHTS RealTime-Glo MT Cell Viability Assay in HepG2 cells - 8 hour (AID 1224873); details: RealTime-Glo luminescence; series mostly up to 76.8 µM; further: nearly all actives have a fitted effect of over 55% in size
# Outline: as §3
# [8] = qHTS RealTime-Glo MT Cell Viability Assay in HEK293 cells - 40 hour (AID 1224874); details: RealTime-Glo luminescence; max response: hits give low values; further: nearly all actives have a fitted effect of over 50% in size
# Outline: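 Real-time viability in HEK293: signal arises when living cells convert a prosubstrate for NanoLuc in the medium, so luminescence tracks viable cell number. Compound (23 nL, DMSO) added 5 h post-seeding; kinetic reads at 0–40 h, 37 C.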
# [9] = A CellTox Green Cytotoxicity Assay to monitor cytotoxicity in HEK293 cells - 24 hour (AID 1224875); details: CellTox Green fluorescence; series mostly up to 76.8 µM; further: nearly all actives have a fitted effect of over 45% in size; further: potency means the concentration at half of the fitted maximal effect
# Outline: as §2
SMILES,outcome [1],Potency [2],Potency [3],outcome [4],Potency [5],Potency [6],outcome [7],max response [8] [%],Potency [9],"activity change, negative = cytotoxicity [1]","activity change, negative = cytotoxic [2]",cytotoxicity [3],"activity change, negative = cytotoxic [4]",cytotoxicity increase [5],"activity change, negative = cytotoxicity [6]","viability change, negative = cytotoxic [7]",activity change [9]
CC(=O)OCC(=O)Nc1cc(C#N)cc(NC(=O)COC(C)=O)c1Cl,inactive,inactive,inactive,inactive,inactive,inactive,inactive,0.686,inactive,,,,,,,,
CC(S)C(C)S (configuration not stated),inactive,inactive,inactive,inactive,inactive,inactive,inactive,7.38,inactive,,,,,,,,
C=C(C)[C@@H]1CC=C(C)C(=O)C1,inactive,inactive,inactive,inactive,inactive,inactive,inactive,-8.2,inactive,,,,,,,,
CCOCCOCC,inactive,inactive,inactive,inactive,inactive,inactive,inactive,2.51,inactive,,,,,,,,
COc1ccc2c(c1)c1c3n2CCN(C)C3=NCC1,inactive,inactive,inactive,inactive,inactive,inactive,inactive,17.6,inactive,,,,,,,,
CCCCCCCCCCCCCCCCCCOCCO,,,,,,,,-1.04,,-2.19% [at 15.8 µM],-2.29% [at 15.8 µM],1.2% [at 15.8 µM],-6.69% [at 15.8 µM],8.77% [at 15.8 µM],-4.86% [at 15.8 µM],-3.15% [at 15.8 µM],"5.76% [at 15.8 µM, hits give high values]"
CC(=O)C1C(=O)C=C(C)OC1=O (configuration not stated),inactive,inactive,inactive,inactive,inactive,inactive,inactive,1.99,inactive,,,,,,,,
CCOc1cccc(N)c1,inactive,inactive,inactive,inactive,inactive,inactive,inactive,2.76,inactive,,,,,,,,
OCC1CCC(CO)CC1 (configuration not stated),inactive,inactive,inactive,inactive,inactive,inactive,inactive,6.03,inactive,,,,,,,,
CC1(C)CC(OC(=O)CCCCCCCCC(=O)OC2CC(C)(C)NC(C)(C)C2)CC(C)(C)N1,,,,,,,,17,,2.8% [at 15.8 µM],12.2% [at 15.8 µM],-1.08% [at 15.8 µM],6.12% [at 15.8 µM],-6.42% [at 15.8 µM],3.79% [at 15.8 µM],-0.0146% [at 15.8 µM],"-4.42% [at 15.8 µM, hits give high values]"
Cn1c(=O)c2c(ncn2CCO)n(C)c1=O,inactive,inactive,inactive,inactive,inactive,inactive,inactive,3.56,inactive,,,,,,,,
COC(C)(OC)OC,inactive,inactive,inactive,inactive,inactive,inactive,inactive,5.48,inactive,,,,,,,,
O=C(Cl)c1ccccc1[N+](=O)[O-],inactive,inactive,inactive,inactive,inactive,inactive,inactive,9.73,inactive,,,,,,,,
COC(=O)/C=C\C(=O)O,inactive,inactive,inactive,inactive,inactive,inactive,inactive,0.0191,inactive,,,,,,,,
CO[Si](CCCn1c(=O)n(CCC[Si](OC)(OC)OC)c(=O)n(CCC[Si](OC)(OC)OC)c1=O)(OC)OC,inactive,inactive,inactive,inactive,inactive,inactive,,1.02,,,,,,,,,
C=CCCCCCCCCC(=O)OCCCC,inactive,inactive,inactive,inactive,inactive,inactive,,7.61,inactive,,,,,,,,
CC1OCCC1=O (configuration not stated),inactive,inactive,inactive,inactive,inactive,inactive,,3.12,inactive,,,,,,,,
NC(=O)[C@@H]1CSSCCC(=O)N[C@@H](CCCCN=C(N)N)C(=O)NCC(=O)N[C@@H](CC(=O)O)C(=O)N[C@@H](Cc2c[nH]c3ccccc23)C(=O)N2CCC[C@H]2C(=O)N1 ([Mpa][hArg]GDWPC-NH2; disulfide 1-7),inactive,inactive,inactive,inactive,inactive,inactive,inactive,0,inactive,,,,,,,,
C/C(CC(C)C)=N\O,inactive,inactive,inactive,inactive,inactive,inactive,inactive,-0.628,inactive,,,,,,,,
O=C(CCCl)NCCc1ccccc1,inactive,inactive,inactive,inactive,inactive,inactive,inactive,5.46,inactive,,,,,,,,
CCCCC1CCC(O)CC1 (configuration not stated),inactive,inactive,inactive,inactive,inactive,inactive,,-3.78,inactive,,,,,,,,
C=C(C)c1cccc(C(C)(C)N=C=O)c1,inactive,inactive,inactive,inactive,inactive,inactive,inactive,3.52,inactive,,,,,,,,
CCCC(=O)OC/C=C(\C)CCC=C(C)C,inactive,inactive,inactive,inactive,49 µM (active),inactive,inactive,10.7,54.9 µM (active),,,,,,,,
